Compound activity: PubChem BioAssay, National Center for Advancing Translational Sciences (NCATS)
Compounds with a hit are over-represented: about 2.8% of the library has one in this group of screens.
Pol eta inh: DNA polymerase eta (human) inhibition. Q9Y253. recombinant Pol eta, fluorescent DNA replication assay. Potency, µM (series often up to 114 µM), for the others: at the highest dose activity change, negative = inhibition, hits mostly inhibitors. hit rate 1.2% among 390,000; note: potency is the fitted concentration of half-maximal effect; % is set by controls: 0 for no effect and ±100 for the full control effect
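Fluorescent replication assay: 50 nM final substrate added after a 15 min room-temperature compound preincubation with 10 nM enzyme. Signal taken at 0 min and again at 10 min.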
Pol beta inh: DNA polymerase beta (human) inhibition | Pol beta primer extension/strand displacement, fluorescence kinetic | Potency, µM (series often up to 114 µM), for inactives: top-dose activity change, negative = inhibition, most hits filed as inhibitors | hit rate 1.3% among 340,000; note: potency is the fitted concentration of half-maximal effect; % is set by controls: 0 for no effect and ±100 for the full control effect
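Human Pol beta at 10 nM; strand-displacement substrate 50 nM final. Compound exposure 15 min at room temperature before start, reaction 10 min at room temperature.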
Pol kappa inh: DNA polymerase kappa (human) inhibition. AID 588579. Potency, µM (highest dose often 107 µM), inactives show at the top dose activity, negative = inhibition, actives largely listed as inhibitors. Q9UBT6. hit rate 0.53% among 400,000. purified Pol kappa, fluorescent DNA synthesis assay, 10 min; note: potency is the fitted concentration of half-maximal effect; % is set by controls: 0 for no effect and ±100 for the full control effect
Target sequence (Q9UBT6 whole entry, looked up): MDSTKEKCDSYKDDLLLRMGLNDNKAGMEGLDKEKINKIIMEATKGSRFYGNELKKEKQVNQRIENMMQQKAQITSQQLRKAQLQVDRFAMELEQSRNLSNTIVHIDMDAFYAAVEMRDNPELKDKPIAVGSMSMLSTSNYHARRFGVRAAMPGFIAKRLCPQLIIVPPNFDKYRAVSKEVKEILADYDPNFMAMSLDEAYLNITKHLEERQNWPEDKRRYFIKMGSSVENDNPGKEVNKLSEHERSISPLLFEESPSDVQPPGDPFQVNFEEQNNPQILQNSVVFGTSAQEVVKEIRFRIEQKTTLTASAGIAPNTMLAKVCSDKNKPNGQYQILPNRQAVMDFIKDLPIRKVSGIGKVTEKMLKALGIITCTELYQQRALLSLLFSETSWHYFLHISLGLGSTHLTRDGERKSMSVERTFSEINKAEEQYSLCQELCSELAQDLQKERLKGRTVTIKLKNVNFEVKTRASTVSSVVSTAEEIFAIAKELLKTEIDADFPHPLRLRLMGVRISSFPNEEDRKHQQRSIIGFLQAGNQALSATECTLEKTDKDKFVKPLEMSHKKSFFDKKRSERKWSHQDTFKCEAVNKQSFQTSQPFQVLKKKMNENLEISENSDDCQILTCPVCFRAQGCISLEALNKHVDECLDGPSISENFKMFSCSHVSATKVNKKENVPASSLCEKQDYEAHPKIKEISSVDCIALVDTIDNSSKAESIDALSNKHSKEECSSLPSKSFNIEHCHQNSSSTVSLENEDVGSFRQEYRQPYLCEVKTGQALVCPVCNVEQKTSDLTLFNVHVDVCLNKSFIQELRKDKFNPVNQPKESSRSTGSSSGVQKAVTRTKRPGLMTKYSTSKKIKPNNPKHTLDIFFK
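10 nM Pol kappa was preincubated with compounds for 15 min at room temperature. Reaction started with 50 nM (final) substrate. Fluorescence read kinetically at 0 and 10 min.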
PI5P4Ka inh: inhibitors of human PI5P4K alpha; P48426; PI5P4Kalpha enzyme, ADP-Glo luminescence, 60 min; hits give low values; max response, %; hit rate 1.2% among 330,000; active = max response of -50% or lower; inconclusive = between -30% and -50%; inactive = -30% or higher; note: value at the top dose of about 77 µM; % is set by controls: 0 for no effect and ±100 for the full control effect
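qHTS, 1536-well: enzyme/substrate mix, compound by pin tool, 5 microM ATP final; RT 60 min; ADP-Glo reagents 1 (45 min) then 2 (30 min); luminescence.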
POLI inh: inhibitors of human DNA polymerase iota. Q9UNA4. Pol iota fluorescent replication assay, 10 min. Potency, µM (titrated, usually from 115 µM), without a hit: at the top dose activity, negative = inhibition, usual class: inhibitors. hit rate 1% among 390,000; note: potency is the fitted concentration of half-maximal effect
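Fluorescent replication assay read twice, at 0 min and 10 min after adding 50 nM (final) substrate. Enzyme (10 nM) and compounds were first incubated 15 min at room temperature; enzyme-free buffer wells were negative controls.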
PI4K2A inh: inhibitors of human PI4K2A; Q9BTU6; purified PI4K2A, ADP-Glo luminescence, 1 h; hits give low values; activity change, negative = inhibition, % at 76.9 µM; hit rate 0.13% among 420,000; AID 1346378; in the data active = activity change below about -50%; inconclusive = mostly about -30% to -49%;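 note: -100% = wells without enzyme as full effect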
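ADP-Glo luminescence measured ADP generated by PI4K2A enzyme (4 ug/mL before mixing) with 1.2 mM PI substrate (pre-mix) and 300 microM ATP (pre-mix). Tris pH7.5 buffer with MgCl2, Triton X-100; 1 h reaction at ambient temperature.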
Numbers without * were called inactive; [ ] = remark or other dose. Unless noted, calls come from the whole dose curve; as a rule, active = well fitted inhibition curve with a large enough effect; inconclusive = small, poorly fitted or top-dose-only effect, or another doubt; inactive = no such curve, though single readings can be large or run the other way.

What do the screens show for `Cc1cc(C)c2c(NC(=O)c3ccccc3)c(C(=O)Nc3ccc(F)cc3)sc2n1`?
Pol eta inh: 5%; Pol beta inh: 6%; Pol kappa inh: -9%[60.1 µM]; POLI inh: 1%; PI4K2A inh: -1

How did CCc1oc2c(C)c(O)ccc2c(=O)c1-c1ccc2ccccc2n1 do in these assays?
Pol eta inh: -12%; Pol beta inh: 27%; Pol kappa inh: -9%; POLI inh: 33%; PI4K2A inh: -52*

Results for CCc1ccc2c(c1)c(=O)c(S(=O)(=O)c1ccc(F)cc1)cn2CC(=O)Nc1ccc(C)cc1C ?
Pol eta inh: -7%; Pol beta inh: 15%; Pol kappa inh: -20%; POLI inh: 9%; PI4K2A inh: -2

How did CNS(=O)(=O)c1ccc2nc(NC(=O)/C=C/c3ccco3)sc2c1 do in these assays?
Pol eta inh: -1%; Pol beta inh: inconclusive; Pol kappa inh: inconclusive; PI5P4Ka inh: inconclusive; POLI inh: 50µM*; PI4K2A inh: -62*

Results for Cc1nc2ccccc2c(=O)n1/N=C/c1c(O)ccc2ccccc12 ?
Pol eta inh: 0%; Pol beta inh: 2%; Pol kappa inh: -7%; PI5P4Ka inh: -3; POLI inh: inconclusive; PI4K2A inh: 5

What do the screens show for `O=C(NC(Cc1ccccc1)C(=O)O)/C(=C\c1ccco1)NC(=O)c1ccccc1` (stereo not drawn)?
Pol eta inh: 14µM*; Pol beta inh: 40µM*; Pol kappa inh: -27%; PI5P4Ka inh: -10; POLI inh: inconclusive; PI4K2A inh: 6

Results for Cc1oc(-c2cccc(Cl)c2)nc1CS(=O)(=O)CC(=O)NC(C)CCc1ccccc1 (stereo not drawn) ?
Pol eta inh: -8%; Pol beta inh: -6%; Pol kappa inh: -8%; POLI inh: 89µM*; PI4K2A inh: -3

How did O=c1[nH]c2cc(Br)c(Br)nc2[nH]1 do in these assays?
PI4K2A inh: -4

Results for O=S(=O)(Nc1ncnc2sc3c(c12)CCC3)c1ccc(Cl)s1 ?
Pol eta inh: 35µM*; Pol beta inh: -2%; Pol kappa inh: 0%; PI5P4Ka inh: -6; POLI inh: inconclusive; PI4K2A inh: -1

How did O=C(CSCc1ccccc1Br)NNC(=S)NCc1ccco1 do in these assays?
Pol eta inh: -24%; Pol beta inh: 3%; Pol kappa inh: -1%; PI5P4Ka inh: 5; POLI inh: 16%; PI4K2A inh: 1

How did CCN=c1scc(-c2cccs2)n1/N=C/c1cc(OC)ccc1O do in these assays?
Pol eta inh: -14%; Pol beta inh: -9%; Pol kappa inh: -2%; PI5P4Ka inh: 7; POLI inh: -3%; PI4K2A inh: -4

What do the screens show for `COc1cc(O)oc1C=Nc1ccc(C(=O)O)cc1`?
Pol eta inh: -3%; Pol beta inh: -27%; Pol kappa inh: -9%; PI5P4Ka inh: -16; POLI inh: 4%; PI4K2A inh: -50*

Results for O=C(CNS(=O)(=O)c1ccc(Br)cc1)OCc1cc(=O)n2cc(Br)ccc2n1 ?
Pol beta inh: 35µM*

How did O=C(N/N=C/c1ccc(Sc2ccccn2)o1)c1cc2ccccc2cc1O do in these assays?
Pol eta inh: 18µM*; Pol beta inh: 18µM*; Pol kappa inh: 28µM*; PI5P4Ka inh: -67*; POLI inh: 20µM*; PI4K2A inh: -25

Results for CCOc1ccc2nc(/N=C/c3nc(-c4ccc(Br)cc4)oc3O)sc2c1 ?
Pol eta inh: inconclusive; Pol beta inh: -1%; Pol kappa inh: -4%; PI5P4Ka inh: -63*; POLI inh: -12%; PI4K2A inh: -7

What do the screens show for `CNc1ccc(C=O)cc1I`?
Pol kappa inh: -3%; POLI inh: 2%

Results for C=CC[C@@H](CC(=O)N[C@@H](CO)Cc1ccccc1)C(=O)NC[C@H](OC(=O)[C@@H](CC=C)Cc1ccc(F)cc1)c1ccccc1 ?
Pol eta inh: -16%; Pol kappa inh: 3%; PI5P4Ka inh: 6; POLI inh: 21%; PI4K2A inh: 0

Results for O=c1c2ccccc2nc2c3ccccc3c(NCc3cccnc3)nn12 ?
Pol eta inh: 1%; Pol beta inh: 8%; Pol kappa inh: -12%; PI5P4Ka inh: 3; POLI inh: -10%; PI4K2A inh: 0

Results for N#CC[n+]1cccc(Br)c1 ?
Pol kappa inh: -19%; POLI inh: 70%

How did COc1cc2nc(NCCCN3CCN(C)CC3)n3nc(-c4ccccc4)nc3c2cc1OC do in these assays?
Pol eta inh: inconclusive; Pol beta inh: 25µM*; Pol kappa inh: inconclusive; PI5P4Ka inh: 22; POLI inh: inconclusive; PI4K2A inh: 18

What do the screens show for `Cc1nnc(SCC(=O)NCc2ccc(N(C)C)cc2)c2nn(-c3ccccc3)c(C)c12`?
Pol eta inh: 11%; Pol beta inh: 2%; Pol kappa inh: 1%; POLI inh: inconclusive; PI4K2A inh: 1

What do the screens show for `COc1ccc(/C=C2/SC(=O)NC2=O)cc1`?
Pol eta inh: -13%; Pol beta inh: -9%; Pol kappa inh: 10%; PI5P4Ka inh: inconclusive; POLI inh: 4%; PI4K2A inh: -3

What do the screens show for `COc1ccc(C(=O)COC(=O)CNC(=O)C2CCCCC2)c(OC)c1`?
Pol eta inh: inconclusive; Pol beta inh: 22µM*; Pol kappa inh: -25%; PI5P4Ka inh: inconclusive; POLI inh: inconclusive; PI4K2A inh: -24

How did O=C([C@@H]1CC=C[C@@H]2CCN(C3CC3)C(=O)[C@@H]21)N1CCOCC1 do in these assays?
Pol kappa inh: 5%; POLI inh: 44%

What do the screens show for `Cn1c(=O)c2nc(SCC(=O)Nc3ccc(Cl)c(Cl)c3)n(C)c2n(C)c1=O`?
Pol eta inh: -15%; Pol beta inh: 3%; Pol kappa inh: -1%[60.1 µM]; POLI inh: 5%; PI4K2A inh: -1
